# According to PubChem BioAssay (NCATS):
# Inconclusive results are not listed. Unmarked numbers belong to inactive results. The call rests on the fitted dose curve; in most records, active means well fitted cell-killing curve with a large enough effect; inconclusive means small, poorly fitted or top-dose-only effect, or effect the other way; inactive means flat fitted curve, though single readings scatter.
# Assay: Cell Viability - HUV-EC-C (AID 542);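 further: cells exposed to compound for 40 hours; nearly all actives have a fitted effect of over 35% in size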
# Details: HUV-EC-C endothelial cell viability, qHTS; series mostly up to 92.2 µM; activity change, negative = cytotoxicity: at the top concentration
# In short: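 Decrease in cellular ATP, quantified by luciferase luminescence, reflects toxicity in normal human vascular endothelial HUV-EC-C cells given compound for 40 hr in complete culture medium. Values are AC50s from concentration-response curves.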
# On the % scale 0 is the no-effect control and ±100 the full control effect.
row,Compound,"activity change, negative = cytotoxicity"
1,CCC1CO1 (stereo not drawn),-2.95%
2,FC(F)(F)c1cccc(Cl)c1,-9.01%
3,CC(=O)Nc1ccc(C)cc1,0.552%
4,C=Cc1ccccn1,11.7%
5,CCNc1ccccc1,7.26%
6,Cc1ccccc1Br,-3.37%
7,O=C(O)CNC(=O)c1ccc([N+](=O)[O-])cc1,-26.3%
8,C=C(C)C(=O)OCC(C)C,8.86%
9,C/C=C1\CC2C=CC1C2 (stereo not drawn),-2%
10,CCC(O)C(C)(C)C (stereo not drawn),13.3%
11,CCOC(=O)OCC,6.54%
12,CC(=O)OCc1ccco1,-1.89%
13,COc1ccccc1[N+](=O)[O-],-9.85%
14,CCCCC(CC)COCC1CO1 (stereo not drawn),-0.00375%
15,Cc1c(N)cccc1[N+](=O)[O-],-11.2%
16,ClC/C=C/CCl,4.23%
17,N#CCc1ccccc1[N+](=O)[O-],-10.2%

row,Compound,"activity change, negative = cytotoxicity"
1,Cc1cccc(C)c1[N+](=O)[O-],1.73%
2,CCCOCC(C)O (stereo not drawn),-9.24%
3,CSc1ccc(C=O)cc1,-2.08%
4,CC(O)COC(C)(C)C (stereo not drawn),-4.27%
5,Fc1ccccc1,2.21%
6,NC(=O)NC(N)=O,26.3%
7,C=CC(=O)NC(C)C,-2.17%
8,CCOC(=O)C(C)C(C)=O (stereo not drawn),8%
9,O=C(O)c1ccc(Cl)cc1Cl,8.14%
10,C=C(C)C1CC=C(C)C(OC(C)=O)C1 (stereo not drawn),2.75%
11,O=C(O)c1ccccc1Cl,0.744%
12,CCOCCOCC,13.5%
13,CCCCCCCCN,13.8%
14,CC(C)=CCC/C(C)=C/C=O,-6.26%
15,C/C=C(/C)C#N,5.68%
16,CN(C)CCCNCCCN,5.39%
